This passage reports z-score results from PubChem BioAssay AID1628 (Sanford-Burnham Center for Chemical Genomics, 2009).

Hit rate of the full screen: of about 190,000 compounds, about 930 (0.49%) were called active. The list shows a part of the results. Potency and affinity values are given separately. Unmarked numbers belong to inactive results.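 How the source made its calls: active means z-score of insulin promoter reporter brightness in nuclei below -3 at 5 µM, with at least 500 cells counted; inconclusive means wells with under 500 cells, flagged as toxic or sparse; inactive means the rest.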

The assay can be described thus: decrease of insulin promoter-GFP reporter – imaging, high-content screening, mouse beta cells (AID 1628). The conditions noted are these: MIN6 insulin promoter GFP reporter, at 5 µM, hits give low values.
For `N/C(=N\OC(=O)N1c2ccccc2Sc2ccccc21)c1ccccc1`, the z-score was -3.28 (active).

`CCN1/C(=C\C=C(C(C)=O)C(C)=O)Sc2ccccc21`: the z-score was 7.73.

In the case of `CCOC(=O)N1CCC(N2Cc3cccc(C(=O)N4CCN(c5cccc(C)c5C)CC4)c3C2=O)CC1`, the z-score was 2.62.

Take `CC(C)CCn1c(CN(C)Cc2ccccc2)nc2c1c(=O)n(C)c(=O)n2C`: the z-score is -5.09 (active).

As to `N#Cc1ccc(CSc2nnc(NC(=O)c3ccc4ncsc4c3)s2)cc1`, the z-score was 4.4.

Consider `COCCNC(=S)N/N=C/c1ccc(-c2ccc([N+](=O)[O-])cc2)o1`, for which the z-score was 5.22.

As for `C=CCNC(=S)NNC(=O)c1ccc(OCCCC)cc1`, the z-score is 0.58.

As for `Cc1ccc2nc(/C(C#N)=C\c3ccc(N4CCOCC4)o3)[nH]c2c1`, the z-score was 15.9.

Consider `CC(=O)Nc1cccc(C(=O)/C=C/c2ccc(N(C)C)cc2)c1`, for which the z-score was 12.5.

`Cc1cc2oc(=O)cc(CN3CCN(C/C=C/c4ccccc4)CC3)c2cc1O`: the z-score was -3.48 (active).

As for `COC(=O)c1sc(NC(=O)c2ccco2)nc1C`, the z-score was 1.53.

`CCc1ccccc1NC1=CC(=O)CC(C)(C)C1`: the z-score is 1.6.

Turning to `Cn1nc(CC(=O)Nc2cccc3ncccc23)c2ccccc2c1=O`, the z-score was -4.57 (active).

As to `Cc1ccc(-n2ncc(Br)c(Br)c2=O)cc1`, the z-score is -4.97 (active).

Regarding `Cc1[nH]c2ccccc2c1/C=N/Nc1ccc([N+](=O)[O-])cc1S(=O)(=O)Nc1ccc(Cl)cc1`, the z-score was 9.19.

On to `COc1cccc(-c2cc(C(=O)Nc3ccc4c(c3)OCCO4)c3ccccc3n2)c1`, for which the z-score is -4.93 (active).

In the case of `CCOC(=O)c1c(NC(=O)CSc2nnnn2C)sc(C)c1-c1ccc(C)cc1`, the z-score was -3.09 (active).

For `CCCCCOC(=O)Cn1c(N2CCCCCC2)nc2c1c(=O)[nH]c(=O)n2C`, the z-score was -0.48.

In the case of `O=[N+]([O-])c1ccc(N/N=C/c2sc(N3CCOCC3)nc2-c2ccccc2)c(S(=O)(=O)Nc2ccccc2Cl)c1`, the z-score is 13.1.

On to `COc1cc(OC)c(OC)cc1C#N`, for which the z-score was 0.13.

Turning to `N#C/C(=C/c1ccc(O)c([N+](=O)[O-])c1)C(=O)Nc1ccccc1`, the z-score was 1.31.

On to `COC(=O)c1ccc(NC(=O)Nc2ccc(F)cc2)cc1`, for which the z-score is -3.46 (active).

As for `CC(=Nc1ccc(C)cc1C)c1sc2ccccc2c1O`, the z-score was 3.96.

As for `Cc1cccc(Cn2c(NCCO)nc3c2c(=O)n(C)c(=O)n3C)c1`, the z-score is -9.37 (active).

`COc1ccccc1N1C(=O)CC(Sc2n[nH]c(-c3cccc(C)c3)n2)C1=O` (stereo not given): the z-score was -5.2 (active).

As for `Cc1ccc(C(=O)SC2=NCCS2)cc1`, the z-score is 1.97.

Turning to `COc1cc(/C=C(\C#N)c2nc3ccccc3o2)ccc1O`, the z-score was 4.56.

For `Fc1ccc(C2CC(c3ccco3)=NN2c2ccccc2)cc1` (stereo not given), the z-score was 3.51.

Consider `C=CCN1C(=O)/C(=C\c2ccc(OC(=O)c3ccco3)c(OC)c2)SC1=S`, for which the z-score is 1.03.

For `c1ccc(CCn2nnnc2C(c2cccs2)N2CCN(Cc3ccc4c(c3)OCO4)CC2)cc1` (stereo not given), the z-score is -4.21 (active).

On to `CSc1nc2ccc(S(N)(=O)=O)cc2s1`, for which the z-score was -4.36 (active).

With `COc1ccc(NC(=O)C2CCN(Cc3cnn(-c4ccccc4)c3-n3cccc3)CC2)cc1OC`, the z-score was -4.57 (active).

Take `CCN(CC)c1ccc(/C=C/C(=O)c2ccc(Br)cc2)cc1`: the z-score is 8.04.

For the molecule `Cc1cccn2c(=O)c(/C=C3\SC(=S)N(CC(C)C)C3=O)c(NCCCOC(C)C)nc12`, the z-score was 12.1.

With `CCOC(=O)c1cc(C#N)c(SCC(=O)c2cc(C#N)c(SC)nc2C)nc1C`, the z-score was -4.9 (active).

`Clc1ccc2[nH]c3c(NCC4CCCO4)ncnc3c2c1` (stereo not given): the z-score is -4.6 (active).

As for `Cn1cc(/C=C2\SC(=S)N(NC(=O)c3cccc(Cl)c3)C2=O)c2ccccc21`, the z-score is 7.3.

As to `O=C(c1ccc2c(c1)OCO2)N1CCCC(c2ccccc2)C1` (stereo not given), the z-score is -3.99 (active).

In the case of `Nc1nnc(-c2cc3c(ccc4ccccc43)oc2=O)s1`, the z-score is 8.81.

For the molecule `CC1Cn2c(nnc2C23CC4CC(CC(C4)C2)C3)S1` (stereo not given), the z-score is -3.06 (active).

Consider `O=C(CCn1c(=O)sc2ccccc21)Nc1cccnc1`, for which the z-score is 0.79.

For `CS(=O)c1nc(-c2ccc(Br)cc2)cc(-c2ccccc2)c1C#N` (stereo not given), the z-score was -4.24 (active).

As to `Cc1nc2ccccc2n1CC(=O)NCc1ccccc1`, the z-score is -3.91 (active).

On to `COC(=O)c1cc(NC(=O)c2ccccc2)c(=O)oc1/C=C/Nc1ccc(Oc2ccccc2)cc1`, for which the z-score is 10.8.

In the case of `CC1(C)Cc2c(C#N)c(SCCOc3ccccc3)nc(N3CCOCC3)c2CO1`, the z-score was -3.51 (active).

For `Cc1[nH]c2ccccc2c1Cc1nnc(SCC(N)=O)o1`, the z-score is 4.82.

Turning to `CC(=O)Oc1ccc(OC(C)=O)c(SCCCCCCl)c1`, the z-score is -3.45 (active).

`N=c1c2c(n(Cc3ccc(F)cc3)c3c1CCC3)CCC2`: the z-score is -5.9 (active).

As for `N#CC1=C(N)C(C#N)(C#N)[C@H](c2ccoc2)[C@H]2CN(Cc3ccccc3)CC=C12`, the z-score was 5.86.

Consider `CS(=O)(=O)Nc1ccc(C(=O)Nc2ccccc2C(=O)N2CCCC2)cc1`, for which the z-score is -4.1 (active).

With `Cc1cc(/C=C2\SC(=S)NC2=O)c(C)n1C1CC1`, the z-score was 3.04.

Take `CCOC(=O)C(C)S(=O)(=O)c1ccc(C(F)(F)F)cn1` (stereo not given): the z-score was -4.01 (active).

Turning to `Cc1ccccc1SCc1noc(C(=O)NC(C)C)c1C(=O)O`, the z-score is 3.02.

As to `C[C@@H](C(=O)Nc1ccc2ccccc2c1)[C@H]1C[C@]1(C)[C@H](NC(=O)c1cnccn1)c1ccccc1`, the z-score is -4.74 (active).

Regarding `CCOc1ccccc1-c1c2cc(O)c(=O)cc-2oc2cc(O)c(O)cc12`, the z-score was 8.08.

Take `C=C(C)Cn1c(=S)[nH]c2ccccc2c1=O`: the z-score was -6.61 (active).

On to `CCC(=O)N1CCCc2cc(S(=O)(=O)N3CCN(c4ccccc4F)CC3)ccc21`, for which the z-score was -5.64 (active).

Take `O=C(COC(=O)Cn1cnc2ccccc2c1=O)Nc1cc(Cl)ccc1[N+](=O)[O-]`: the z-score is -4.27 (active).

On to `Nc1nonc1C(=O)NCCNCc1ccccc1OCc1ccccc1F`, for which the z-score was -3.51 (active).

Regarding `CCn1c(NCCc2ccc(OC)c(OC)c2)nc2c1c(=O)n(C)c(=O)n2C`, the z-score is -5.44 (active).
